Sampled rows, rich in hits. Any-hit rate of the full collection: about 3.1%.
SARS 3CLpro inh = SARS-CoV 3CLpro protease inhibition; P0C6X7; recombinant SARS-CoV 3CLpro, quenched FRET peptide cleavage; AID 1706; 0.14% of 290,000 active; inhibition, % at 6 µM; in the data active means inhibition above about 12%
BioA inh = inhibitors of Mycobacterium tuberculosis BioA enzyme | purified M. tuberculosis BioA enzyme, plate reader | inhibition, % at 9.99 µM | 0.096% of 360,000 active | AID 602481; in the data active means inhibition above about 40%
Mtb FBA inh = Mtb fructose-bisphosphate aldolase inhibition; purified M. tuberculosis FBA, fluorescence read-out; inhibition, % at 1 µM; 2.3% of 360,000 active; AID 588726; in the data active means inhibition above about 27%
Target sequence (P9WQA3 whole entry, looked up): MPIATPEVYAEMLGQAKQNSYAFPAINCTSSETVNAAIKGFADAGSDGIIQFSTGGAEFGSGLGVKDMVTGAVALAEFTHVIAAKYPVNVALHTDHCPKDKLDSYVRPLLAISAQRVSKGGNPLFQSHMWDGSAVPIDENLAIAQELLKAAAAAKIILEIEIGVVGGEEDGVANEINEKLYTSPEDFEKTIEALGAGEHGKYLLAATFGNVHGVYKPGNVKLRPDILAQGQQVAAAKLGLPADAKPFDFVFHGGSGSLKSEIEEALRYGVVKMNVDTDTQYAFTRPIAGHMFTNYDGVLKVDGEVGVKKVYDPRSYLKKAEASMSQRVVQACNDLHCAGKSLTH
GDH-TPI counter = counter-screen for M. tuberculosis FBA inhibitors: GDH-TPI coupled enzymes | GDH-TPI coupled enzyme counterscreen, NADH absorbance | AID 588335 | inhibition, % at 4.8 µM | 1.2% of 360,000 active; in the data active means inhibition above about 30%
FadD28 binding = M. tuberculosis FadD28 bisubstrate binding inhibition; FadD28 bisubstrate probe binding, fluorescence polarization; 0.22% of 360,000 active; inhibition, % at 12.5 µM; AID 588549; in the data active means inhibition above about 8.5%, passing the limit was not always enough
Hits are given with their value; – = inactive; · = no result shown; + = active, no number.

SMILES	SARS 3CLpro inh	BioA inh	Mtb FBA inh	GDH-TPI counter	FadD28 binding
COc1ccc(OC)c(C(C(=O)NC2CCCCC2)N(C(=O)c2snc(C(N)=O)c2N)c2ccccc2OC)c1 (configuration not stated)	–	–	115	–	–
CC(=O)Nc1ccccc1-c1cccc2nccn12	·	–	125	–	–
CN(C)CCNC(=O)c1cc2c(s1)-c1ccccc1OC2	–	–	+	31.8	–
Cc1cccc(C(=O)Nc2cc(=O)n(C)c(=O)n2C)c1	–	–	–	–	–
CN(C)C=Nc1ncc2c3ccccc3n(CCN(C)C)c2c1C#N	–	–	–	33	–
COc1ccc(NC(=O)CSc2nc(C)c3c(c2C#N)CCCC3)cc1	–	–	–	–	–
C[C@@H]1CN([C@H](C)CO)S(=O)(=O)c2ccc(C#CC(C)(C)O)cc2O[C@@H]1CN(C)C	·	–	·	·	·
CCCNC(=O)C[C@@H]1CC[C@@H]2[C@H](COc3ccc(NC(=O)Nc4cccc(C)c4)cc3C(=O)N2C)O1	·	–	·	·	·
O=C(CCN1C(=O)S/C(=C\c2ccc(F)cc2)C1=O)Nc1ccc(O)cc1C(=O)O	–	–	–	43	–
CCCN(C)C[C@@H]1OCCCC[C@@H](C)Oc2ccc(NS(=O)(=O)c3ccc(Cl)cc3)cc2C(=O)N([C@@H](C)CO)C[C@@H]1C	·	–	·	·	·
C[C@H]1CN([C@@H](C)CO)C(=O)c2cc(C3=CCCCC3)cnc2O[C@H]1CN(C)C(=O)NC1CCCC1	·	–	·	·	·
O=C(CCN1C(=O)S/C(=C/c2ccc(F)cc2)C1=O)Nc1ccc(O)c(C(=O)O)c1	–	–	–	32	–
CCCNC(=O)[C@H]1[C@H](CO)[C@H]2Cn3c(ccc(-c4ccc(F)cc4)c3=O)[C@@H]1N2Cc1ccccc1F	·	–	·	·	·
CCc1nc(Nc2ccc3c(c2)OCCO3)c2oc3ccccc3c2n1	–	–	–	33	–
C[C@@H]1CCCCO[C@H](CN(C)C(=O)Nc2ccccc2)[C@H](C)CN([C@H](C)CO)C(=O)c2cc(NC(=O)NC3CCCCC3)ccc2O1	·	–	·	·	·
O=C(Nc1ccc(F)cc1)Nc1ccccc1F	–	–	–	–	–
N=c1c(S(=O)(=O)c2ccc(Cl)cc2)cc2c(=O)n3ccccc3nc2n1CCc1ccccc1	–	–	–	–	–
CCC1(C)Cc2ccccc2-c2nc(NCCCO)n(C)c(=O)c21 (configuration not stated)	–	–	163	–	–
COc1cc2c(cc1/C=C/C(=O)O)OC(C)C2 (configuration not stated)	–	–	+	–	–
CC[n+]1c(-c2ccccc2)c2cc(N)ccc2c2ccc(N)cc21	·	·	–	–	15
CNc1cncc(-c2cc(OC)ccc2OC)n1	·	–	–	–	–
CC(=O)c1ccc(N/N=C2/CCCNC2=O)cc1	–	–	–	36	–
C[C@H]1CN([C@@H](C)CO)C(=O)c2ccccc2-c2ccccc2CO[C@H]1CN(C)Cc1cccc(O)c1	·	–	·	·	·
COc1ccc2cc(-c3cc(C(=O)O)c4ccccc4n3)ccc2c1	–	–	–	36	–
CN1c2ccc(-c3cccc(F)c3)cc2[C@@H]2[C@@H](CCN2C(=O)C2CC2)[C@H]1CO	·	–	·	·	·
SMILES	SARS 3CLpro inh	BioA inh	Mtb FBA inh	GDH-TPI counter	FadD28 binding
N=c1c(C(=O)NCc2ccc3c(c2)OCO3)cc2c(=O)n3ccccc3nc2n1Cc1cccnc1	–	–	–	–	–
C[C@H]1CCCCO[C@H](CN(C)C(=O)Cc2ccccc2)[C@@H](C)CN([C@@H](C)CO)C(=O)c2cc(NC(=O)Nc3ccc4c(c3)OCO4)ccc2O1	·	–	·	·	·
CS(=O)(=O)N1CCN(C(=O)c2cc(-c3cccs3)nc3ccccc23)CC1	–	–	125	31	–
COc1ccccc1NC(=O)N1C[C@H]2[C@@H](c3ccccc31)[C@@H](CO)N2C(=O)c1ccccc1	·	–	·	·	·
Cc1ccc(C2N(C)c3ccccc3-c3nc4ccccc4n32)o1 (configuration not stated)	–	–	183	–	–
CC(=O)Nc1cccc(-c2cccc3nccn23)c1	·	–	159	–	–
Oc1c(Br)cc(Br)c(/C=N/n2c(-c3ccccc3)n[nH]c2=S)c1Br	–	–	–	–	25.0
COCCn1cc(C(=O)N2CCC(C)CC2)c2c3ccccc3n(C)c2c1=O	–	–	43	–	–
COc1ccccc1/C=C/C=N/NC(=O)CN1CCN(S(=O)(=O)c2ccc(C)cc2)CC1	–	·	–	33	–
C(=N\NC1=NCCCCC1)/c1c[nH]c2ccccc12	–	·	–	39	–
O=C(/C=C/c1ccc2c(c1)OCO2)c1ccc(O)cc1O	·	–	–	40	–
COc1ccccc1NC(=O)N[C@@H]1CC[C@@H](CCNC(=O)Cc2ccccn2)O[C@@H]1CO	·	–	·	·	·
CCNC(=O)Nc1ccc2c(c1)c(=O)n(C)n2CC=C(C)C	·	–	173	–	–
C[C@H](CO)N1C[C@H](C)[C@@H](CN(C)S(=O)(=O)c2ccccc2F)Oc2ncc(C#Cc3ccccc3)cc2C1=O	·	–	·	·	·
CC(/C=N/n1c(-c2cccnc2)n[nH]c1=S)=C\c1ccco1	–	–	·	·	–
CSc1ccc(/C=N/n2c(C)cc(C)cc2=O)cc1	–	–	–	32.5	–
CCCNC(=O)N1C[C@@H](O)COC[C@@H]2O[C@@H](CC(=O)N[C@@H]3CCN(Cc4ccccc4)C3)CC[C@H]21	·	–	·	·	·
COc1ccc(-c2cc3ccc(OCC(C)=O)cc3oc2=O)cc1OC	–	–	–	–	–
COC(=O)c1c(C#N)c(N)nc2c1CCC2	–	–	130	–	–
COc1ccc(/C=N/Nc2cc(C)nc3ccc(OC)cc23)c(OC)c1	–	–	144	–	–
Cc1ccc(N/C=C(\C#N)c2ccc(OCCCF)cc2)cc1	–	–	–	41	–
CCNc1oc(-c2cccc3ccccc23)nc1C#N	–	–	+	–	–
C[C@@H]1CN([C@H](C)CO)C(=O)c2cc(Br)cnc2O[C@H]1CN(C)C(=O)Nc1ccc(F)cc1	·	–	·	·	·
CCC(=O)Nc1ccc2oc(-c3cccc(C)c3)nc2c1	–	–	139	–	–
COc1ccc(/C=C(\C#N)C(=O)NCc2ccccc2)cc1	–	–	–	40	–
SMILES	SARS 3CLpro inh	BioA inh	Mtb FBA inh	GDH-TPI counter	FadD28 binding
CNC(=O)N(O)C1N(/N=C/c2ccc(N(C)C)cc2)C(=S)SC1(C)C (configuration not stated)	–	–	–	–	–
CCOC(=O)c1cnc2c(C(=O)OCC)cnn2c1N	–	–	–	–	–
O=[N+]([O-])c1ccc(O)c(C2=NNC(c3ccccc3F)C2)c1 (configuration not stated)	–	–	–	36.4	–
CCOC(=O)/C(C#N)=C/c1c[nH]c2ccccc12	–	·	–	–	–
O=C(O)Cc1ccc(Nc2cnn(C34CC5CC(CC(CC(=O)O)(C5)C3)C4)c(=O)c2Cl)cc1	–	–	–	50.6	–
O=Cc1ccc(-c2ccc(C(=O)O)cc2)o1	–	–	–	42	–
O=C(/C=C/c1ccco1)NCc1ccc2c(c1)OCO2	–	–	–	–	–
CCC(C)NC(=O)c1cc2cc3ccc(OC)cc3nc2o1 (configuration not stated)	–	–	+	–	–
N#CCC(=O)Nc1ccccc1C(=O)O	–	–	–	–	–
